# HT1080 IDH1KD tx – qHTS for induction of synthetic lethality in tumor cells producing 2HG: qHTS for the HT-1080-IDH1KD cell line | HT-1080 IDH1 knockdown viability, ATP luminescence, 48 h | Potency, µM (series often up to 46.1 µM), for the others: top-dose activity, negative = toxicity, actives largely listed as cytotoxic | 2% of 360,000 active;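 further: 0% = DMSO wells and -100% = cell-free medium wells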
#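 % activity derives from luminescence (CellTiter-Glo), normalised to DMSO and no-cell wells. HT-1080-IDH1KD cells, 750/well, had 48 h compound exposure at 37 °C.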
# HepG2 viability – qHTS for Inhibitors of TGF-b: Cytotox Counterscreen; HepG2 CAGA-GFP viability, ATP luminescence, 18 h; Potency, µM (titrated, usually from 46.1 µM), for the others: top-dose activity change, negative = cytotoxicity, hits mostly cytotoxic; 0.76% of 410,000 active
#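 CellTiter-Glo luminescence gave cytotoxicity after 18 hours at 37 degrees C. The cells were HepG2 CAGA-GFP in 1% FBS DMEM, stimulated with 500 pg/mL TGF-beta after compound addition. %Activity was normalised to no-cell wells (complete cell-killing) and DMSO (no toxicity), and curves were fitted and classified.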
# HT1080NT lethal – qHTS for induction of synthetic lethality in tumor cells producing 2HG: qHTS for the HT-1080-NT fibrosarcoma cell line; HT-1080-NT fibrosarcoma viability, CellTiter-Glo ATP luminescence, 48 h; Potency, µM (doses to about 46.1 µM), without a hit: at the highest dose activity, negative = less viability, hits mostly cytotoxic; 1.6% of 360,000 active; AID 686970, 2013;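 further: NT is the 2HG producing partner of a matched IDH1 knockdown line; 0% = DMSO-treated cells and -100% = media-only wells without cells; nearly all actives have a fitted effect of over 55% in size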
#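 Read-out is CellTiter-Glo luminescence after 10 minutes at room temperature, following 48 hours' compound treatment of HT-1080-NT cells (750 cells/well, RPMI, 5% FBS, 37 degrees C).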
# KB-3-1 cytotox – qHTS assay for MDR1-selective chemotherapeutics: Primary screen using the parental adenocarcinoma cell KB-3-1; KB-3-1 viability, CellTiter-Glo ATP luminescence, 72 h; Potency, µM (doses to about 46.1 µM), hits mostly cytotoxic; 1.4% of 400,000 active; AID 1347075, 2019; further: on the % scale 0 is the no-effect control and ±100 the full control effect; nearly all actives have a fitted effect of over 60% in size
#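 Parental KB-3-1 adenocarcinoma cells in phenol-red-free DMEM with 10% FBS were pin-treated with compounds at several concentrations, incubated 72 h at 37 °C, and viability read by CellTiter-Glo luminescence; concentration-effect curves were fitted after normalization.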
# KB-V1 cytotox – qHTS assay for MDR1-selective chemotherapeutics: Primary screen using the drug-selected MDR subline cells KB-V1; KB-V1 MDR cells viability, CellTiter-Glo, 72 h; 3.4% of 400,000 active; Potency, µM (titrated, usually from 46.1 µM), actives largely listed as cytotoxic; further: on the % scale 0 is the no-effect control and ±100 the full control effect; nearly all actives have a fitted effect of over 60% in size
#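 Following 72 h at 37 degrees C with compound, KB-V1 cell viability was read by CellTiter-Glo luminescence, medium being phenol-red-free DMEM plus 10% FBS; concentration-response parameters came from normalized, curve-fitted qHTS data.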
# TGFb inhibitor – qHTS for Inhibitors of TGF-b | 1.2% of 410,000 active | HepG2 CAGA-GFP TGF-b/SMAD3 reporter, GFP fluorescence, 18 h; TGF-beta stimulated, 500 pg/mL final | Potency, µM (series often up to 46.1 µM), for inactives: at the highest dose activity, negative = inhibition, hits mostly inhibitors | AID 588855, 2011; further: on the % scale 0 is the no-effect control and ±100 the full control effect; nearly all actives have a fitted effect of over 65% in size
#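 Cell-based qHTS in HEPG2 carrying a CAGA-GFP Smad reporter; compounds added before 500 pg/mL final TGF-beta, 18 h incubation at 37 degrees C, GFP fluorescence quantified per cell by imaging cytometry.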
# * hit, by the source's call; i = inactive; ? = inconclusive; nt = no result given. Compounds with a hit are over-represented: about 6.6% of the library has one in this group of screens. The call rests on the fitted dose curve; in most records, active means well fitted curve in the direction sought with a large enough effect; inconclusive means small, poorly fitted or top-dose-only effect, or another doubt; inactive means no such curve, though single readings can be large; an effect the other way counts as inactive or inconclusive. Potency means the concentration at half of the fitted maximal effect.
SMILES,HT1080 IDH1KD tx,HepG2 viability,HT1080NT lethal,KB-3-1 cytotox,KB-V1 cytotox,TGFb inhibitor
COc1ccc(NC(=O)N(C)C[C@H]2Oc3ccc(NC(=O)CCN4CCOCC4)cc3C(=O)N([C@H](C)CO)C[C@@H]2C)cc1,10%,4%,7%,i,i,-12%
CCOC(=O)C1(C)C=C(Nc2cccc(C(=O)O)c2)C(=O)N1c1ccccc1 (centres undefined),nt,-6%,nt,i,i,-2%
COc1ccc(S(=O)(=O)N2CCOc3ccccc32)cc1,13µM*,-5%,?,i,i,5%
Cn1c(O)c(N=NC(=O)C2COc3ccccc3O2)c2ccccc21 (centres undefined),-3%,-7%,0%,i,i,-2%
Cc1nn(-c2ccccc2)c(C)c1NC(=O)COc1ccccc1C#N,6%,2%,-2%,i,i,2%
CCc1ccccc1Oc1nc2cc(-c3cccc(OC)c3)sc2c(=O)n1C,25%,14%,1%,i,i,14%
COC(=O)[C@@H](NC(=O)N1CCC(C)CC1)C(C)C,12%,0.45µM*,19%,i,i,4%
Cc1cccc(NC(=S)NC(=O)/C=C/c2ccco2)c1,?,-10%,?,4.6µM*,5.2µM*,-11%
Cc1n[nH]c(=S)n1/N=C/c1ccccc1OCc1ccc(Cl)cc1,-1%,-13%,-9%,?,12µM*,2%
O=C(Nc1ccc2c(c1)N(C1CCCC1)C(=O)c1ccccc1S2)c1cccc(F)c1,nt,-1%,nt,?,?,19%
Cc1ccc(NC(=O)c2cc(Cl)nc3ccccc23)cc1,3%,0%,15%,i,i,-5%
CCCNCc1cc(Br)ccc1OCC(=O)NCCc1ccccc1,-77%,4%,-64%,?,?,-2%
COc1cc(S(=O)(=O)N2CCCC3(CCCCC3)C2)ccc1-n1cnnn1,-10%,8%,-5%,i,21µM*,-16%
O=C(c1ccc(Cl)cc1)c1ccc(OCC(=O)N2CCOCC2)cc1,-9%,-19%,-1%,i,18µM*,10%
COc1ccc(-c2nc(-c3ccccn3)no2)cc1,9.2µM*,3.5µM*,8.2µM*,?,i,-1%
COc1ccc(Cl)cc1NC(=O)NCC1CCN(Cc2cc(C)ccc2C)CC1,?,-109%,?,?,23µM*,?
O=C(CSC1=Nc2ccccc2N=C(c2ccc(F)cc2)C1)Nc1cc(F)ccc1F,nt,0%,nt,i,?,3%
COc1ccc(S(=O)(=O)N(CC(=O)Nc2ccccc2C(=O)N2CCOCC2)c2ccc(F)cc2)cc1,-7%,11%,-7%,i,16µM*,26%
COc1ccc(C=C2C=C(C(C)(C)C)C(=O)C(C(C)(C)C)=C2)cc1OC,18µM*,-49%,12µM*,?,?,?
COc1ccc(Nc2c3c(nc4ccc(NC(=O)/C=C/c5cccc(OC)c5OC)cc24)CCCC3)cc1OC,nt,-93%,nt,nt,nt,3.5µM*
O=C(NCCc1ccc(Cl)cc1)c1ccc2c(c1)N(Cc1cccc(Cl)c1)C(=O)c1ccccc1S2(=O)=O,nt,-7%,nt,nt,nt,5%
